# Data taken from PMC7862700, “An all-to-all approach to the identification of sequence-specific readers for epigenetic DNA modifications on cytosine”.
# Key:
# Experiment in all cases: DAPPL (digital affinity profiling via proximity ligation, sequencing); 10 mM Tris-HCl pH 7.5, 50 mM NaCl, 1 mM DTT, 4% glycerol, room temperature, 30 min; GST-TFs on glutathione beads, 16-mer random dsDNA library, 0.1% formaldehyde crosslink after washing; high values mean tight binding
# [1] = target: T1, FLI1 (Homo sapiens, UniProt Q01543 1-452); conditions: protein: recombinant; tags: N-terminal GST; dsDNA, one strand shown
# T1 sequence: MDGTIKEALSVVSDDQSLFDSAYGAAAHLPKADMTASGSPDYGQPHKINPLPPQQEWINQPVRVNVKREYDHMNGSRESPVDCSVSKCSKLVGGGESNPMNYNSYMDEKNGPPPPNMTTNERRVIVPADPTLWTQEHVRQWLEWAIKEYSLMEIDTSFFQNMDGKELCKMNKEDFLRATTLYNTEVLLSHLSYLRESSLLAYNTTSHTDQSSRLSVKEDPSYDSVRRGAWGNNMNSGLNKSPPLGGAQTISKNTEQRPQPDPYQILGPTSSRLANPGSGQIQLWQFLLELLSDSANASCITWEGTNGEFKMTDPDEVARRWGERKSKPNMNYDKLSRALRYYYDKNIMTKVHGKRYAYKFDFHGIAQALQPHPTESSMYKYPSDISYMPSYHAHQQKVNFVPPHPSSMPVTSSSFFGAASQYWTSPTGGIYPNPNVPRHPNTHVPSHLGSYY
# How it was run: (§1)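 Each value of binding signal is a hexamer's read frequency for a factor divided by the same hexamer's frequency in the tag-only sample. Barcoded, bead-captured GST fusions of human transcription factors made in yeast were pooled with that sample and incubated with 200 nmole of a random double-stranded 16-mer DNA library in Tris/NaCl/DTT/glycerol buffer at room temperature for 30 min. Washing, 0.1% formaldehyde crosslinking, proximity ligation, PCR and Illumina NextSeq500 sequencing followed.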
# [2] = target: T2, ELK1 (Homo sapiens, UniProt P19419 1-428); conditions: protein: recombinant; tags: N-terminal GST; dsDNA, one strand shown
# T2 sequence: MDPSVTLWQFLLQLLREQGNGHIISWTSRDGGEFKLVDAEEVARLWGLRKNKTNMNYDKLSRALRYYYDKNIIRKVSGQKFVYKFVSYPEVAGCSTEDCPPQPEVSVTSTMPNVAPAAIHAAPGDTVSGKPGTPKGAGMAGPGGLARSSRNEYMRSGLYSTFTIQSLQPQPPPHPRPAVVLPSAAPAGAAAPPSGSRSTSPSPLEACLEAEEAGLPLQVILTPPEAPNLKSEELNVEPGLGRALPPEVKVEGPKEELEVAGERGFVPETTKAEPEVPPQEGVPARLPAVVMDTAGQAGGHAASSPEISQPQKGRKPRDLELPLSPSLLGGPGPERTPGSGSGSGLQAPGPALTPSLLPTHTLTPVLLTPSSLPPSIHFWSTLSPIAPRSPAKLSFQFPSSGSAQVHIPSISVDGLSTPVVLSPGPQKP
# How it was run: as §1
# [3] = target: T3, GABPA (Homo sapiens, UniProt Q06546 1-454); conditions: protein: recombinant; tags: N-terminal GST; dsDNA, one strand shown
# T3 sequence: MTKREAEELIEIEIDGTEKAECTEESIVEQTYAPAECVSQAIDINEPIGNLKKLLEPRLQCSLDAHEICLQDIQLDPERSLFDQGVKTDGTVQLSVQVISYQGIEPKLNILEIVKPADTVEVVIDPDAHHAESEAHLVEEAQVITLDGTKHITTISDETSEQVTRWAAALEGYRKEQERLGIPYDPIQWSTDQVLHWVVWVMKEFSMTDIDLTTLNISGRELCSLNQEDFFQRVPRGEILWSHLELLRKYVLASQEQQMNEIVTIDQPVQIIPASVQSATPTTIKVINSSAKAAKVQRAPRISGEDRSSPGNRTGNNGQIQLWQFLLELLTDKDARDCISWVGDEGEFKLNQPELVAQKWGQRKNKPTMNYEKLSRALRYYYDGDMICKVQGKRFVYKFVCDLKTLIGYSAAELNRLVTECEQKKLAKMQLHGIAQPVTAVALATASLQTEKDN
# How it was run: as §1
# [4] = target: T4, ERG (Homo sapiens, UniProt P11308 1-479); conditions: protein: recombinant; tags: N-terminal GST; dsDNA, one strand shown
# T4 sequence: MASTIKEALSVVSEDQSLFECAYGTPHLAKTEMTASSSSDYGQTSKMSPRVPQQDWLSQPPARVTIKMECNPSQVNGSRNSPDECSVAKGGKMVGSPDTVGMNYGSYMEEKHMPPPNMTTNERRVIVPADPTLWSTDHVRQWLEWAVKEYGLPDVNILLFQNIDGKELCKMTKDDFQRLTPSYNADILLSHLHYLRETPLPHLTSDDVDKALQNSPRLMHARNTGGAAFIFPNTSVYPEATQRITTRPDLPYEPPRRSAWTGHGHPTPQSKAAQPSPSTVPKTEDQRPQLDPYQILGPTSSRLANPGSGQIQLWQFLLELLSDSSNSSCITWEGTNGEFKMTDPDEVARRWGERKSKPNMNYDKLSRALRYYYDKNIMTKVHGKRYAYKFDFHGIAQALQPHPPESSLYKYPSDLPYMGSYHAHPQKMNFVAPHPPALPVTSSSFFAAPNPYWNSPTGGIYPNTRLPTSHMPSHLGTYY
# How it was run: as §1
# [5] = target: ELF1 (Homo sapiens, UniProt P32519 1-619); conditions: protein: recombinant; tags: N-terminal GST; dsDNA, one strand shown
# How it was run: as §1
# [6] = target: T5, EHF (Homo sapiens, UniProt Q9NZC4 1-300); conditions: protein: recombinant; tags: N-terminal GST; dsDNA, one strand shown
# T5 sequence: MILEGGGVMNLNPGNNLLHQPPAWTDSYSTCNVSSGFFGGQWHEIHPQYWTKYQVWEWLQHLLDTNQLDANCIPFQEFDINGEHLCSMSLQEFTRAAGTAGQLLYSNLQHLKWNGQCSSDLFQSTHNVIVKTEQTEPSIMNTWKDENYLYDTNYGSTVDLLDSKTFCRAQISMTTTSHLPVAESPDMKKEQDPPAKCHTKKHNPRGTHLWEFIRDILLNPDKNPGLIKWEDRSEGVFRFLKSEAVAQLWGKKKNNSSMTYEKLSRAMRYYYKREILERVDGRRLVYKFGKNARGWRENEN
# How it was run: as §1
# [7] = target: SPI1 (Homo sapiens, UniProt P17947 1-270); conditions: protein: recombinant; tags: N-terminal GST; dsDNA, one strand shown
# How it was run: as §1
# [8] = target: SPIB (Homo sapiens, UniProt Q01892 1-262); conditions: protein: recombinant; tags: N-terminal GST; dsDNA, one strand shown
# How it was run: as §1
# [9] = target: T6, ELK3 (Homo sapiens, UniProt P41970 1-407); conditions: protein: recombinant; tags: N-terminal GST; dsDNA, one strand shown
# T6 sequence: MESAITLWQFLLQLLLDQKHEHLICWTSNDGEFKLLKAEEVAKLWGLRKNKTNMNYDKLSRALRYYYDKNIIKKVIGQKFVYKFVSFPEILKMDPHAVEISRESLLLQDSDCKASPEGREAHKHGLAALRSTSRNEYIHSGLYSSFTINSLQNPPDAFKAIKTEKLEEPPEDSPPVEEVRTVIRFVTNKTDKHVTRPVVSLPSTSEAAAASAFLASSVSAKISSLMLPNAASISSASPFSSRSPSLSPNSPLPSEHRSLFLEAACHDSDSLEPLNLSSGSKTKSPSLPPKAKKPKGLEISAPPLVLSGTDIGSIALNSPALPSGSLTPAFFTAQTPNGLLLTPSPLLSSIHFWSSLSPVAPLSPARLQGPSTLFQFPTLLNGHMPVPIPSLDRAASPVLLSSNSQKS
# How it was run: as §1
# [10] = target: T7, FEV (Homo sapiens, UniProt Q99581 1-238); conditions: protein: recombinant; tags: N-terminal GST; dsDNA, one strand shown
# T7 sequence: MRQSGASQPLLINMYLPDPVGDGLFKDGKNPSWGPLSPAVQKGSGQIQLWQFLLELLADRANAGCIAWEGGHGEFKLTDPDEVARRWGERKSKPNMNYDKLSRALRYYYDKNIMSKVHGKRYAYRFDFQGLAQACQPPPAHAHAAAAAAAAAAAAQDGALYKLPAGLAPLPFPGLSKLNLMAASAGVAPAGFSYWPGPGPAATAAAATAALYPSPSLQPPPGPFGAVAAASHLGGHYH
# How it was run: as §1
# [11] = target: ETV5 (Homo sapiens, UniProt P41161 1-510); conditions: protein: recombinant; tags: N-terminal GST; dsDNA, one strand shown
# How it was run: as §1
# [12] = target: HSF1 (Homo sapiens, UniProt Q00613 1-529); conditions: protein: recombinant; tags: N-terminal GST; chain copies: 3; dsDNA, one strand shown
# How it was run: as §1
# [13] = target: T8, SPIC (Homo sapiens, UniProt Q8N5J4 1-248); conditions: protein: recombinant; tags: N-terminal GST; dsDNA, one strand shown
# T8 sequence: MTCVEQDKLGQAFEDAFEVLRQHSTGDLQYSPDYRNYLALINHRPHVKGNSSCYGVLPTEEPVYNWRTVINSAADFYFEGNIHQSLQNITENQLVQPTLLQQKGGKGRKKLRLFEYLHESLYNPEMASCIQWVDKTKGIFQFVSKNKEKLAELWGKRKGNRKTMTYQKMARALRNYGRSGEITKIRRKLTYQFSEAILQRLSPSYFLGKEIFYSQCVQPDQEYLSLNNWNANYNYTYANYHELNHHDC
# How it was run: as §1
# [14] = target: ELF4 (Homo sapiens, UniProt Q99607 1-663); conditions: protein: recombinant; tags: N-terminal GST; dsDNA, one strand shown
# How it was run: as §1
# [15] = target: T9, ELK4 (Homo sapiens, UniProt P28324-2 1-405); conditions: protein: recombinant; tags: N-terminal GST; dsDNA, one strand shown
# T9 sequence: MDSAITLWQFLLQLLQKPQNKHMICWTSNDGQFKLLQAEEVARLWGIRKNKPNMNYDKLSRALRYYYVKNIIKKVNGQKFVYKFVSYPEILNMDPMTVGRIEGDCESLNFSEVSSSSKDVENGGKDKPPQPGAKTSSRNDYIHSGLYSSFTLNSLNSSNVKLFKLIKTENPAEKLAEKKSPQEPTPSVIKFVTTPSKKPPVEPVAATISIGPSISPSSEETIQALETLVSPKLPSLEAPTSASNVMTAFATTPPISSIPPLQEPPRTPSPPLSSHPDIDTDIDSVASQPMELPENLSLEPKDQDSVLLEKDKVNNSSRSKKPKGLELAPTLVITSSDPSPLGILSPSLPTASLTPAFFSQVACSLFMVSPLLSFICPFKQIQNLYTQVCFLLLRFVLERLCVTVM
# How it was run: as §1
# [16] = target: T10, ETV2 (Homo sapiens, UniProt O00321 1-342); conditions: protein: recombinant; tags: N-terminal GST; dsDNA, one strand shown
# T10 sequence: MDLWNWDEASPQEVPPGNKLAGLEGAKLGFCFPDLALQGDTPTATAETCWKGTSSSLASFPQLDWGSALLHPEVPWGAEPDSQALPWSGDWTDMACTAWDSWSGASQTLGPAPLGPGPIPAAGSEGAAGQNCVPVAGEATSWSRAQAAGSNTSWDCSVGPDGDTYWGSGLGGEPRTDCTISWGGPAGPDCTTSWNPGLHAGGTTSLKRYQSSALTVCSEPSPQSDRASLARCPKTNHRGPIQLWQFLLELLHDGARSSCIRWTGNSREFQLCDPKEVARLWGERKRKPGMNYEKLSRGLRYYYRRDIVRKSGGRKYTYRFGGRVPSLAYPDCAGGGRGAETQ
# How it was run: as §1
# [17] = target: T11, ELF3 (Homo sapiens, UniProt P78545 1-371); conditions: protein: recombinant; tags: N-terminal GST; dsDNA, one strand shown
# T11 sequence: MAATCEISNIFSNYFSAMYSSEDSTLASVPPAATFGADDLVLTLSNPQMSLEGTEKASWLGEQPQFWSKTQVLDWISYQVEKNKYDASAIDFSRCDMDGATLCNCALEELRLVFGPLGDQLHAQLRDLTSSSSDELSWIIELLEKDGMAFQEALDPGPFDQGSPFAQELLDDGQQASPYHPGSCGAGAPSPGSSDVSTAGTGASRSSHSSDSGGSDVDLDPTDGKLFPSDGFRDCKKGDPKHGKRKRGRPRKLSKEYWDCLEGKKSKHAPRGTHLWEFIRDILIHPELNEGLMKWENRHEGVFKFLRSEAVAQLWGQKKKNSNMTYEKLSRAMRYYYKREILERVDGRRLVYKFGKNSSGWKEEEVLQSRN
# How it was run: as §1
# [18] = target: CRX (Homo sapiens, UniProt O43186 1-299); conditions: protein: recombinant; tags: N-terminal GST; dsDNA, one strand shown
# How it was run: as §1
# [19] = target: ETV1 (Homo sapiens, UniProt P50549 1-477); conditions: protein: recombinant; tags: N-terminal GST; dsDNA, one strand shown
# How it was run: as §1
# HSF1, sequence (Q00613 whole entry): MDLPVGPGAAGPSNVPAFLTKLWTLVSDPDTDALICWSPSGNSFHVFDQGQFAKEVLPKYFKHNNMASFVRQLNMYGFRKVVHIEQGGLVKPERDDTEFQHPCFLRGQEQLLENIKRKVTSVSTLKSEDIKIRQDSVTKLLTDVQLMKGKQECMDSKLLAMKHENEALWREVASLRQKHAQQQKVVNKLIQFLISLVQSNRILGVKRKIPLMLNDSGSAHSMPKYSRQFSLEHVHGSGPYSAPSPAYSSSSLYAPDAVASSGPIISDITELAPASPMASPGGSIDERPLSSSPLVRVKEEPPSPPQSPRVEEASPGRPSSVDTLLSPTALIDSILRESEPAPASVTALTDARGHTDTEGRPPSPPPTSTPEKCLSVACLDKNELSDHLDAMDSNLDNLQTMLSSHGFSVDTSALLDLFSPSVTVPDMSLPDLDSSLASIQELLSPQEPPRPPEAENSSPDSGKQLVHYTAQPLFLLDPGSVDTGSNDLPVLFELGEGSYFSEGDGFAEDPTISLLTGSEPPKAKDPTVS
# ELF1, sequence (P32519 whole entry): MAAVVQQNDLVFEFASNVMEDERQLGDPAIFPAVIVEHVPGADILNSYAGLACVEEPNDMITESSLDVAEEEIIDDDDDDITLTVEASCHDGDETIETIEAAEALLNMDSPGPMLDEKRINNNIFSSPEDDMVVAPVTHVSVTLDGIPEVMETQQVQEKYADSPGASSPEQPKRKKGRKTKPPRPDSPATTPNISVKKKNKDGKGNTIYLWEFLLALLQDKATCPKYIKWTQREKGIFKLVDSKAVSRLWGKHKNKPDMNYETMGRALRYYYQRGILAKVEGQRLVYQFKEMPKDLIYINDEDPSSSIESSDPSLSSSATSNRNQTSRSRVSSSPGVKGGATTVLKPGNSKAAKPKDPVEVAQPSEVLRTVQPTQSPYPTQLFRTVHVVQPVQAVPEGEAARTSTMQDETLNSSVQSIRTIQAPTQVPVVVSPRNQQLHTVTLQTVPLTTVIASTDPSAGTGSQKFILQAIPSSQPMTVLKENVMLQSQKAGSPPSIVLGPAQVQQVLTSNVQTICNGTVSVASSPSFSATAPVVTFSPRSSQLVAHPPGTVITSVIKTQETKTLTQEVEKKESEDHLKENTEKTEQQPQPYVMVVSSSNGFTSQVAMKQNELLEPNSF
# ELF4, sequence (Q99607 whole entry): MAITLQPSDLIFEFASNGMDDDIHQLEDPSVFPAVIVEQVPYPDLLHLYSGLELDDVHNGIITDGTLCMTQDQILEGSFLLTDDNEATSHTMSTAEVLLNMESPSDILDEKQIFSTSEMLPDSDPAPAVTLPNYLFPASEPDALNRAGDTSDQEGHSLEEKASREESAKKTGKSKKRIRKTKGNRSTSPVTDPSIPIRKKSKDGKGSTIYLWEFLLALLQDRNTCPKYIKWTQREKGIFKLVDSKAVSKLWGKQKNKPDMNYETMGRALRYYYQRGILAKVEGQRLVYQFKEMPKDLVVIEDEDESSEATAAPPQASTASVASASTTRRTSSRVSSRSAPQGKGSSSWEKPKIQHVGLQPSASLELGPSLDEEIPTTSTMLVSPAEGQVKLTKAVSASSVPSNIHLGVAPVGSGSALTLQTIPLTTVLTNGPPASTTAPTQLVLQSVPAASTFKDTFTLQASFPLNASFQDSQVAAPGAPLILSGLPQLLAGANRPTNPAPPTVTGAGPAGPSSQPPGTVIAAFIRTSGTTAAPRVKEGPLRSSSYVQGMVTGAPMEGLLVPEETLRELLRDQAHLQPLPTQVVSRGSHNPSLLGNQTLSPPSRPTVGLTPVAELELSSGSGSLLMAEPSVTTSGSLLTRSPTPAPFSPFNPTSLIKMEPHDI
# SPIB, sequence (Q01892 whole entry): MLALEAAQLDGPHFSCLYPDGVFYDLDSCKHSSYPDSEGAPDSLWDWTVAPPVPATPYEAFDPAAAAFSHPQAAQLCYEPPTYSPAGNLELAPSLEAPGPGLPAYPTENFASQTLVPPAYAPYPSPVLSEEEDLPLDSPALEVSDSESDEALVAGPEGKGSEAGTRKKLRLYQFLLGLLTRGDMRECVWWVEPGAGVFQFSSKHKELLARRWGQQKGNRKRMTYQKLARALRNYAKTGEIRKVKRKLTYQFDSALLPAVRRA
# ETV1, sequence (P50549 whole entry): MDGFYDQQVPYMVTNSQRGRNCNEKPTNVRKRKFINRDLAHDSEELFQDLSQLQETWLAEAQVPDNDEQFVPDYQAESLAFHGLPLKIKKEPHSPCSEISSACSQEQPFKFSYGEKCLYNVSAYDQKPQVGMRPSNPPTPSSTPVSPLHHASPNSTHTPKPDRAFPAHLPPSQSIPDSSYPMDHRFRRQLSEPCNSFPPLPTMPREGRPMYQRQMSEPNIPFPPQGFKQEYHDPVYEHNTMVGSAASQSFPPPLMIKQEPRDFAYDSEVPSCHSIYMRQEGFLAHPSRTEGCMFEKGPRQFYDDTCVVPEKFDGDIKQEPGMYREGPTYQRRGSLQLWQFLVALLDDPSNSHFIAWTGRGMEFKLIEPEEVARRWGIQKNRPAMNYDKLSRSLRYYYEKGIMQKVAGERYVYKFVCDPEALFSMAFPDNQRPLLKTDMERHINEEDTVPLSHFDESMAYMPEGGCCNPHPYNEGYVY
# ETV5, sequence (P41161 whole entry): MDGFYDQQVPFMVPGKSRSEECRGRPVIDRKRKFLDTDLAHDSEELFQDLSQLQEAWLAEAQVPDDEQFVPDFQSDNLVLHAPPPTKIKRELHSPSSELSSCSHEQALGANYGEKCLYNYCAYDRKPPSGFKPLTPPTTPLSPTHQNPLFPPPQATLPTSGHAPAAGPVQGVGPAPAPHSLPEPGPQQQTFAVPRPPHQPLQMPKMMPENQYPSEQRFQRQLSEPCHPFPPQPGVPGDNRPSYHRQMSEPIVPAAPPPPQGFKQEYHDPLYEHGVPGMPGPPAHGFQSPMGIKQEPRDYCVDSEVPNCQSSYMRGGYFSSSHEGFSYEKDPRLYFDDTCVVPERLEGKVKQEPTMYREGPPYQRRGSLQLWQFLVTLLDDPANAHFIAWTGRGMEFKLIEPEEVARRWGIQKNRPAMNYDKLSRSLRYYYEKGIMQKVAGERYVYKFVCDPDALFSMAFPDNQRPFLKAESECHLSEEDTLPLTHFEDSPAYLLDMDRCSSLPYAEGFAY
# CRX, sequence (O43186 whole entry): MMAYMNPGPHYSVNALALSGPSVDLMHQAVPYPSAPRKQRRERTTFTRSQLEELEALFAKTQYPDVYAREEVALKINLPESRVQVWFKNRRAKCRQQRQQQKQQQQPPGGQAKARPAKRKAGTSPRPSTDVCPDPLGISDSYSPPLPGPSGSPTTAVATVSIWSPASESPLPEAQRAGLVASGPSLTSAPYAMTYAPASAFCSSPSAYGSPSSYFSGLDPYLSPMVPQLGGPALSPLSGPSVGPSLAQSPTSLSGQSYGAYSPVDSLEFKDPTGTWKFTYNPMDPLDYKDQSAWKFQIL
sequence,measurement,setting,value
CTTATC,binding signal,[1],"1.18 fold enrichment (6-mer frequency, TF over GST control)"
same,binding signal,[2],"1.15 fold enrichment (6-mer frequency, TF over GST control)"
same,binding signal,[3],"1.16 fold enrichment (6-mer frequency, TF over GST control)"
same,binding signal,[4],"1.1 fold enrichment (6-mer frequency, TF over GST control)"
same,binding signal,[5],"1.21 fold enrichment (6-mer frequency, TF over GST control)"
same,binding signal,[6],"1.08 fold enrichment (6-mer frequency, TF over GST control)"
same,binding signal,[7],"1.2 fold enrichment (6-mer frequency, TF over GST control)"
same,binding signal,[8],"1.21 fold enrichment (6-mer frequency, TF over GST control)"
same,binding signal,[9],"1.09 fold enrichment (6-mer frequency, TF over GST control)"
same,binding signal,[10],"1.2 fold enrichment (6-mer frequency, TF over GST control)"
same,binding signal,[11],"1.13 fold enrichment (6-mer frequency, TF over GST control)"
same,binding signal,[12],"1.6 fold enrichment (6-mer frequency, TF over GST control)"
same,binding signal,[13],"1.34 fold enrichment (6-mer frequency, TF over GST control)"
same,binding signal,[14],"1.12 fold enrichment (6-mer frequency, TF over GST control)"
same,binding signal,[15],"1.18 fold enrichment (6-mer frequency, TF over GST control)"
same,binding signal,[16],"1.03 fold enrichment (6-mer frequency, TF over GST control)"
same,binding signal,[17],"1.14 fold enrichment (6-mer frequency, TF over GST control)"
same,binding signal,[18],"2.44 fold enrichment (6-mer frequency, TF over GST control)"
same,binding signal,[19],"1.18 fold enrichment (6-mer frequency, TF over GST control)"
